Screening data deposited in PubChem by several laboratories.
EBV gp42 block = inhibitors of Epstein-Barr virus glycoprotein 42. Fluorescence polarization binding assay, mP read-out. inhibition, % (tested at 21.74 µM). 220,000 tested, 0.42% active; in the data active = inhibition above about 50%
Target sequence (Q1HVG2 whole entry, looked up): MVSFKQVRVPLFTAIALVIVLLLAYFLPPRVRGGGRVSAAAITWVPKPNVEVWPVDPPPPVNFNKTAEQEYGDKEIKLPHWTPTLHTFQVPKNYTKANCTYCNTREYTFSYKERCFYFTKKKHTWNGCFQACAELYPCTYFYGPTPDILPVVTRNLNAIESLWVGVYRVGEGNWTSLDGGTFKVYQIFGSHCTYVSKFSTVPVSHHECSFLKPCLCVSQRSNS
MEX-5 binding = C. elegans MEX-5 TCR-2 RNA binding activity; Q9XUB2; MEX-5/FITC-TCR2 RNA binding, fluorescence polarization; active compounds read low; activity score (negative = inhibition of binding), % at 10 µM; 300,000 tested, 0.38% active; AID 1832;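 active = inhibition past about -25% in most replicates, and total fluorescence under double the plate's negative control median, limit read from the data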;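 also: 0% = DMSO and -100% = 5 µM competing unlabeled TCR2 RNA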
MCL1 BIM primary = disrupts human MCL1 binding to BIM-BH3 peptide. 320,000 tested, 0.68% active. GST-MCL1 / FITC-Bim-BH3 fluorescence polarization. inhibition, % at 10.9 µM;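 active = inhibition above the mean inhibition of all tested compounds plus 3 SD, set per campaign, cut at about 40% in these data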;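 also: 0% = DMSO wells and 100% = unlabeled Bim-BH3 peptide control; higher means more loss of mP so more displacement of Bim peptide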
GLD-1 RNA inh = GLD-1-TGE RNA interaction inhibition (C. elegans) | Q17339 | purified GLD-1 + fluorescein TGE RNA, fluorescence polarization | inhibition, % at 5.96 µM | 320,000 tested, 0.44% active;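 active = percent inhibition above a per-plate cutoff, the plate mean of test compounds plus 3 SD, cut at about 30% in these data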;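 also: 0% = DMSO wells with GLD-1 and probe and 100% = wells lacking GLD-1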
Bcl-xL primary = inhibitors of human Bcl-xL; inhibition, % at 10.9 µM; Q07817; AID 2129; 320,000 tested, 0.7% active; GST-Bcl-xL / FITC-Bim BH3 peptide fluorescence polarization;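 active = inhibition above the mean of all tested compounds plus 3 SD, cutoff set per campaign, cut at about 30% in these data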;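 also: 0% = DMSO wells and 100% = unlabeled Bim-BH3 peptide competitor; inhibitors lower millipolarization by displacing the labeled peptide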
Target sequence (Q07817 whole entry, looked up): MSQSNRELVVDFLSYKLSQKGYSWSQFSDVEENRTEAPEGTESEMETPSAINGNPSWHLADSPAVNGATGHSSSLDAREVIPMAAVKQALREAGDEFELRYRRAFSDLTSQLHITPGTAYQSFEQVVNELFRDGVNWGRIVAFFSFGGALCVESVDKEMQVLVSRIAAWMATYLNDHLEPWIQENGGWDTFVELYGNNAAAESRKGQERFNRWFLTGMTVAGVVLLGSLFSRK
An asterisk follows results filed as active; / = not tested or not shown. Compounds with a hit are over-represented: about 1.3% of the library has one in this group of screens.

SMILES | EBV gp42 block | MEX-5 binding | MCL1 BIM primary | GLD-1 RNA inh | Bcl-xL primary
Cc1ccc(F)cc1NC(=O)c1ccc(NS(=O)(=O)c2ccc(Br)s2)cc1 | 3 | 2 | -4 | -3 | 8
CCc1cc2c(SCC(=O)Nc3cc(C)on3)ncnc2s1 | -14 | 0 | 3 | 9 | 2
Cc1cccn2c(=O)c3cc(C(=O)NCC4CCCO4)c(=N)n(Cc4cccnc4)c3nc12 (centres undefined) | 6 | / | 14 | 0 | 24
O=C1CC(C(=O)O)S/C(=N\N=C\c2ccc(Br)cc2)N1 (centres undefined) | -8 | 0 | -5 | 1 | -5
Cn1cc(/C=C2\SC(=S)N(NC(=O)c3ccccc3Cl)C2=O)c2ccccc21 | 87* | / | 17 | -171 | 35*
CCc1ccc(OCc2nnc(SCC(=O)NCc3ccco3)o2)cc1 | -7 | 1 | -5 | -3 | 54*
CCC(CO)[n+]1c(C)cc(/C=C2\Sc3ccccc3N2Cc2ccccc2)cc1C (centres undefined) | -136 | / | -27 | -144 | -9
Cc1cc(N=Cc2c(O)n(-c3ccc4c(c3)OCO4)c(=O)c3ccccc23)ccn1 | -77 | -31* | -17 | 2 | -10
CCOC(=O)N1CCN(Cc2ccccc2Cl)CC1 | -14 | / | -5 | 87* | -2
COc1ccc(O)c(CN2CCC(n3nccc3NC(=O)CCOc3ccccc3)CC2)c1 | / | 3 | 3 | 2 | 4
CCN(CC)c1ccc(NC(=O)CSc2nc3nc(C)cc(C)c3c(=O)[nH]2)cc1 | / | 2 | 9 | 4 | 5
Cn1cccc1CC(=O)N/N=C/c1cccc2ccccc12 | 5 | 1 | 37 | 36* | 46*
CCOC(=O)c1cc(NC(=O)c2ccccc2)c(=O)oc1-c1ccccc1 | -21 | 1 | 5 | -3 | 0
NC(=O)c1ccc(NC(=O)c2cccc3c2OCCCO3)cc1 | -9 | 0 | -2 | 0 | 3
O=C(O)c1[nH]c2ccccc2c1C(c1ccccc1)c1c(C(=O)O)[nH]c2ccccc12 | / | -4 | 11 | 6 | 7
COC(=O)CN1C(=O)N(c2ccccc2)C(N(O)C(=O)Nc2ccccc2)C1(C)C (centres undefined) | 139* | -1 | 6 | 1 | 2
Cc1ccc(/C=C2\CCC3=C2OC(N)=C(C#N)C3c2ccc(C)cc2)cc1 (centres undefined) | 58* | -7 | -53 | -69 | -23
O=C(N/N=C/c1cc(Cl)cc([N+](=O)[O-])c1O)c1ccc2c(c1)OCO2 | / | -31* | 30 | -3 | 7
Cc1ccc(S(=O)(=O)/C(C#N)=C/c2c(N3CCN(C)CC3)nc3c(C)cccn3c2=O)cc1 | 26 | 0 | 29 | 6 | 40*
Cc1ccc2nc(N3CCN(C)CC3)c(C=O)c(=O)n2c1 | / | -6 | 38 | 16 | 34*
COC(=O)[C@]1(C)N[C@H](CN(C)C(=O)c2ccc(C)cc2)[C@@H]2C(=O)N(C)C(=O)[C@@H]21 | / | / | / | -2 | /
COC(=O)CC1=C(C(=O)OC)C(c2cccc(OCC(N)=O)c2)C(C#N)=C(N)O1 (centres undefined) | 30 | -1 | 33 | 16 | 32*
O=C(OC(C(=O)Nc1ccc(Cl)cc1C(F)(F)F)c1ccccc1)C1=COCCO1 (centres undefined) | 4 | / | -5 | -1 | -2
CC1(OC(=O)c2ccc(Cl)nc2)C(=O)C=C2C=C(c3ccsc3)OC=C2C1=O (centres undefined) | / | -22 | 32 | 29 | 23
Cn1cccc1CC(=O)N/N=C\c1c2ccccc2cc2ccccc12 | -4 | -4 | 51* | 18 | 33*
SMILES | EBV gp42 block | MEX-5 binding | MCL1 BIM primary | GLD-1 RNA inh | Bcl-xL primary
Cc1ccccc1OCC(=O)N1N=C(c2cccnc2)CC1(O)C(F)(F)F (centres undefined) | 7 | 0 | -5 | -1 | 4
Cc1cccc(OCC2CCCN(Cc3nc(C4CC4)no3)C2)c1 (centres undefined) | -1 | -2 | 3 | 4 | 6
O=C1C(=O)N(CC2CCCO2)C(c2ccco2)/C1=C(/O)c1ccc(F)cc1 (centres undefined) | -6 | -1 | 9 | 2 | 2
Cc1ccc(-n2c(SC3CCOC3=O)nc3ccccc3c2=O)cc1 (centres undefined) | 4 | 1 | 9 | 4 | 31*
CCOC(=O)CC(=O)CSc1nc(C)cc(-c2cccnc2)c1C#N | -15 | 3 | 11 | -1 | 10
Cc1cccc(C)c1NS(=O)(=O)c1ccc(OCCNS(C)(=O)=O)cc1 | 9 | -1 | 2 | -4 | 1
CCCCN1C=CC(=C2C(=O)c3ccccc3C2=O)C=C1 | -2 | -38* | -2 | 7 | 1
CCCCCCc1cc2cc(S(=O)(=O)c3ccc(F)cc3)c(=O)oc2cc1O | -8 | 1 | 1 | 60* | 10
COc1cc(/C=C2/C(=O)c3cccc([N+](=O)[O-])c3C2=O)c(Br)cc1O | 54* | / | 32 | 4 | 26
